# PubChem BioAssay (NCATS)
# Results filed as inconclusive are left out. Unmarked numbers belong to inactive results. Activity calls are given as the source filed them. Calls follow the shape of the dose curve; as a rule, active = well fitted inhibition curve with a large enough effect; inconclusive = small, poorly fitted or top-dose-only effect; inactive = no such curve, though single readings can be large or run the other way.
# Experiment: Primary qHTS for inhibitors of La Crosse Virus (LACV) - induced cell death in SH-SY5Y cells (AID 1508616);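 also: top concentration of the series differs between compounds; 0% = infected DMSO wells and 100% = uninfected DMSO wells; higher means more rescue of cells from virus-induced death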
# Settings: SH-SY5Y LACV cytopathicity rescue, ATP luminescence, 6 d; series mostly up to 4.29 µM
# Description: Assay Provider: Karin Peterson Ph.D.
# National Institute of Allergy and Infection Diseases, National Institute of Health
# La Crosse Virus (LACV) is a California serogroup mosquito-borne arbovirus, family Peribunyaviridae, which is an endemic pathogen in North America and can induce a rare, life-threatening neurological disease in children. LACV was first isolated in the early 1960s, from a summer "rural encephalitis" case in La Crosse, Wisconsin, USA. Since then, LACV encephalitis cases have been found in more than twenty states, with most cases in the Mississippi and Ohio River basins. The life cycle of LACV is maintained between the vector, the eastern tree-hole mosquito Aedes triseriatus, and vertebrate hosts including eastern gray squirrels (Sciurus carolinensis) and chipmunks (Tamiasstriatus grinseus). […] Most LACV infections in humans are asymptomatic or induce mild clinical symptoms of fever, headache, lethargy and vomiting. However, in some cases LACV can cause severe neuroinvasive disease, including encephalitis, meningitis, and meningoencephalitis, requiring hospitalization. To date, there is neither a licensed vaccine nor a Food and Drug Administration (FDA) approved antiviral therapy available to prevent or treat LACV encephalitis. The primary treatment for viral encephalitis is palliative care due to the lack of therapeutics. In the current study, we conducted a screen of 4,096 FDA approved and bioactive small molecules against LACV, by screening for rescue of LACV-induced cell death in SH-SY5Y cells.
# LACV-induced cytopathicity assay
# SEQUENCE No. (1,2, 3, etc.); […] (e.g., Cells, Incubation, Reagent, etc.); VALUE and DESCRIPTION.
# 1. Reagent; 2 uL; Cell solution.
# 3. Compounds; 23nL; Compound library
# 4. Reagent; 12 uL; LACV virus
# 6. Reagent; 24 uL; ATPLite (PerkinElmer)
# 7. Time; 5 min; Room temperature
# 8. Detection; Luminescence; View
# NOTES (numbers refer to sequence above)
# 1. Seed 6000 SH-SY5Y cells (ATCC CRL-2266) in 2 microL/well media (DMEM/F12 10% FBS, 1x L-Glutamine, 1x Pyruvate, 1x NEAA, 1x Pen/Strep) in 384-well assay plates (tissue culture treated, white, solid bottom).
# 2. Incubate at 37 degrees C with 5% CO2 for 24 hr.
# 3. Dispense 23 nL/well compounds in DMSO via pin transfer.
# 4. Dispense 12 microL/well of LACV (LACV/human/1978) in media at 0.01 MOI.
# 5. Incubate at for 6 days at 37C 5% CO2
# 6. Dispense 24 microL/well of ATPLite 1step Luminescence assay system (PerkinElmer).
# 7. Incubate for 5 min at room temperature.
# 8. Read luminescence signal (Viewlux plate reader, PerkinElmer). Data was normalized with DMSO control wells containing LACV as 0%, and DMSO control wells without virus as 100%.
SMILES,outcome,activity change
CC(=O)N(CC(O)CO)c1c(I)c(C(=O)NCC(O)CO)c(I)c(C(=O)NCC(O)CO)c1I (stereo not given),inactive,–
Cc1ncc(CO)c(CN)c1O,inactive,–
Nc1ncnc2c1ncn2[C@@H]1O[C@H](COP(=O)(O)O)[C@@H](O)[C@H]1O,inactive,–
O=C(O)CCC(=O)O,inactive,–
CCCCCCCCCCOc1cc2c(=O)c(C(=O)OCC)c[nH]c2cc1OCC,–,5.38% [at 0.431 µM]
CN1C(C)(C)CCCC1(C)C,inactive,–
CN1C(=O)CC(c2ccccc2)C1=O (stereo not given),inactive,–
O=C(O)[C@@H]1[C@H]2C[C@H]3c4[nH]c5ccccc5c4CCN3C[C@@H]2CC[C@@H]1O,inactive,–
CCc1cccc(CC)c1NC(=O)CN(CC(=O)O)CC(=O)O,inactive,–
CC[C@]12CCCN3CCc4c(n(c5ccccc45)[C@@](O)(C(=O)OC)C1)[C@@H]32,inactive,–
CCCCCCCCCCC(CO)CCCCCCCC (stereo not given),inactive,–
CCC(C)(CN(C)C)OC(=O)c1ccccc1 (stereo not given),inactive,–
C/C(=C(\CCO)SS/C(CCO)=C(\C)N(C=O)Cc1cnc(C)nc1N)N(C=O)Cc1cnc(C)nc1N,inactive,–
CCCCCC(N)=O,inactive,–
O=C(/C=C/c1ccc(O)c(O)c1)O[C@@H]1C[C@@](OC(=O)/C=C/c2ccc(O)c(O)c2)(C(=O)O)C[C@@H](O)[C@@H]1O,inactive,–
O=C(O)c1ccccc1OP(=O)(O)O,inactive,–
COc1cc(C(=O)NCCCCCC(=O)O)cc(OC)c1OC,inactive,–
COc1ccc(-c2cc(=O)c3c(O)cc(O[C@@H]4O[C@H](CO[C@@H]5O[C@@H](C)[C@H](O)[C@@H](O)[C@H]5O)[C@@H](O)[C@H](O)[C@H]4O)cc3o2)cc1O,inactive,–
CO[C@@]1(NC(=O)C(C(=O)O)c2ccc(O)cc2)C(=O)N2C(C(=O)O)=C(CSc3nnnn3C)CO[C@@H]21 (stereo not given in full),inactive,–
Cc1c(Cn2ccnc2)c2ccccc2n1CCC(=O)O,inactive,–

SMILES,outcome,activity change
O=C1c2cccc(O)c2C(=O)c2c(O)cccc21,inactive,–
CC(C)(C)C(=O)OCOC(=O)[C@@H]1N2C(=O)[C@@H](NC(=O)[C@H](N)c3ccccc3)[C@H]2SC1(C)C,inactive,–
CC[N+](C)(CC)CCOC(=O)C1c2ccccc2Oc2ccccc21,inactive,–
Cc1cccc(Nc2ccccc2C(=O)O)c1C,inactive,–
COc1ccc(O)cc1,inactive,–
Cc1ccc(C(C)C)c(O)c1,inactive,–
Cc1c(NC(C)C)c(=O)n(-c2ccccc2)n1C,inactive,–
CCCCCCCC(=O)OCC(COC(=O)CCCCCCC)OC(=O)CCCCCCC,inactive,–
O=c1[nH]c(=O)n([C@H]2C[C@H](O)[C@@H](CO)O2)cc1I,inactive,–
CC1CC(OC(=O)c2ccccc2O)CC(C)(C)C1 (stereo not given),inactive,–
O=C(O)c1cc(=O)c2ccccc2o1,inactive,–
NC(=O)NS(=O)(=O)c1ccc(N)cc1,inactive,–
CN1C[C@@H]2C[C@H]1CN2c1cc2c(cc1F)c(=O)c(C(=O)O)cn2C1CC1,inactive,–
CN(C(=O)c1c(O)c2ccccc2n(C)c1=O)c1ccccc1,inactive,–
CCOC(=O)OC(C)OC(=O)[C@@H]1N2C(=O)[C@@H](NC(=O)[C@H](N)c3ccccc3)[C@H]2SC1(C)C (stereo not given in full),inactive,–
CC(=O)Nc1ccc(C(=O)O)cc1,inactive,–
CN1CC(=O)NC1=N,inactive,–
COc1ccc2cc(CCC(C)=O)ccc2c1,inactive,–
CN[C@@H]1[C@@H](O)[C@@H](O[C@@H]2[C@H](O)[C@H](O[C@H]3OC(CN)=CC[C@H]3N)[C@@H](N)C[C@H]2N)OCC1(C)O (stereo not given in full),inactive,–
c1ccc2[nH]ccc2c1,inactive,–
